Active and inactive are the calls of the source. Rule for the calls: active = hit-call score of the fitted dose curve at least 0.9, where 1 is the maximum; inactive = score below 0.9.
Assays:
Conditions in all cases: mRNA level, 48 h; actives raise or lower the signal
[1] = read-out: ABC Transporter (ABCC2), ABCC2 (gene 1244); assay: LTEA_HepaRG_ABCC2: Life Technologies and Expression Analysis (LTEA) Assay for ABC Transporter (ABCC2) using HepaRG (AID 2283464)
Method in brief: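 HepaRG cells were plated 48 h, switched to serum-free induction medium, then exposed in duplicate for 48 h to 8 concentrations (top 100 uM, half-log steps, 0.5% DMSO). ABCC2 mRNA was measured by qRT-PCR normalized to ACTB/GAPDH/POLR2A; bidirectional fitting versus DMSO.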

[2] = read-out: Broad substrate specificity ATP-binding cassette transporter ABCG2 (Homo sapiens) (UniProt Q9UNQ0); assay: LTEA_HepaRG_ABCG2: Life Technologies and Expression Analysis (LTEA) Assay for ABC Transporter (ABCG2) using HepaRG (AID 2283465)
Method in brief: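 Differentiated HepaRG cells were exposed for 48 h in serum-free induction medium to 8 half-log concentrations, top 100 uM, in 0.5% DMSO. ABCG2 mRNA was measured by qRT-PCR, normalized to ACTB, GAPDH and POLR2A, with bidirectional fitting versus DMSO.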

[3] = read-out: ATP-citrate lyase (ACLY), ACLY (gene 47); assay: LTEA_HepaRG_ACLY: Life Technologies and Expression Analysis (LTEA) Assay for ATP-citrate lyase (ACLY) using HepaRG (AID 2283466)
Method in brief: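 Differentiated HepaRG cells exposed 48 h in serum-free induction medium to eight half-log concentrations up to 100 uM in 0.5% DMSO, duplicates. Transcript measured by Fluidigm TaqMan qRT-PCR, normalized to ACTB, GAPDH, POLR2A; bidirectional fit versus DMSO.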

[4] = read-out: Peroxisomal acyl-coenzyme A oxidase 1 (ACOX1) gene, ACOX1 (gene 51); assay: LTEA_HepaRG_ACOX1: Life Technologies and Expression Analysis (LTEA) Assay for Peroxisomal acyl-coenzyme A oxidase 1 (ACOX1) gene using HepaRG (AID 2283467)
Method in brief: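 HepaRG cells, plated 48 h then switched to serum-free induction medium, were exposed in duplicate for 48 h to 8-point half-log concentrations up to 100 uM in 0.5% DMSO. ACOX1 mRNA was measured by qRT-PCR, normalized to ACTB/GAPDH/POLR2A, and fitted bidirectionally versus DMSO.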

[5] = read-out: Alkaline Phosphatase, Placental (ALPP) gene, ALPP (gene 250); assay: LTEA_HepaRG_ALPP: Life Technologies and Expression Analysis (LTEA) Assay for Alkaline Phosphatase, Placental (ALPP) gene using HepaRG (AID 2283468)
Method in brief: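 Differentiated human HepaRG cells were plated and cultured 48 h, then exposed in duplicate for 48 h in serum-free induction medium to eight half-log concentrations from 100 uM in 0.5% DMSO. ALPP mRNA was measured by TaqMan qRT-PCR, normalized to ACTB, GAPDH, POLR2A.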

[6] = read-out: Bcl-2 (BAD) gene, BAD (gene 572); assay: LTEA_HepaRG_BAD: Life Technologies and Expression Analysis (LTEA) Assay for Bcl-2 (BAD) gene using HepaRG (AID 2283469)
Method in brief: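 Differentiated HepaRG cells were exposed in duplicate in 0.5% DMSO for 48 h to eight-point half-log concentrations up to 100 uM. BAD mRNA was measured by Fluidigm TaqMan qRT-PCR, normalized to ACTB, GAPDH and POLR2A, and fitted bidirectionally against DMSO.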

[7] = read-out: adenosine kinase (ADK) gene, ADK (gene 132); assay: LTEA_HepaRG_ADK: Life Technologies and Expression Analysis (LTEA) Assay for adenosine kinase (ADK) gene using HepaRG (AID 2283471)
Method in brief: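 Read-out is ADK transcript level measured by qRT-PCR and normalised to three housekeeping genes. Cells are human HepaRG, dosed for 48 h at up to 100 uM in 0.5% DMSO. Gain or loss of signal is fitted against DMSO controls.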

[8] = read-out: Alpha-fetoprotein (AFP) gene, AFP (gene 174); assay: LTEA_HepaRG_AFP: Life Technologies and Expression Analysis (LTEA) Assay for Alpha-fetoprotein (AFP) gene using HepaRG (AID 2283472)
Method in brief: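 After a 48 h plating period, cells are moved to serum-free induction medium and dosed in duplicate (100 uM maximum, half-log dilutions, 0.5% DMSO) for another 48 h. Total RNA goes to TaqMan qRT-PCR; AFP signal is housekeeping-normalized.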

BCL2L11 (gene 10018) = assay: LTEA_HepaRG_BCL2L11: Life Technologies and Expression Analysis (LTEA) Assay for Bcl-2 (BCL2L11) gene using HepaRG (AID 2283473)
Method in brief: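 Differentiated human HepaRG cells in serum-free induction medium were exposed in duplicate for 48 h to eight concentrations (top 100 uM, half-log steps, 0.5% DMSO). BCL2L11 mRNA was quantified by TaqMan qRT-PCR, normalized to ACTB/GAPDH/POLR2A, bidirectional fit versus DMSO.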

Broad substrate specificity ATP-binding cassette transporter ABCG2 (Homo sapiens), sequence (Q9UNQ0 whole entry, looked up): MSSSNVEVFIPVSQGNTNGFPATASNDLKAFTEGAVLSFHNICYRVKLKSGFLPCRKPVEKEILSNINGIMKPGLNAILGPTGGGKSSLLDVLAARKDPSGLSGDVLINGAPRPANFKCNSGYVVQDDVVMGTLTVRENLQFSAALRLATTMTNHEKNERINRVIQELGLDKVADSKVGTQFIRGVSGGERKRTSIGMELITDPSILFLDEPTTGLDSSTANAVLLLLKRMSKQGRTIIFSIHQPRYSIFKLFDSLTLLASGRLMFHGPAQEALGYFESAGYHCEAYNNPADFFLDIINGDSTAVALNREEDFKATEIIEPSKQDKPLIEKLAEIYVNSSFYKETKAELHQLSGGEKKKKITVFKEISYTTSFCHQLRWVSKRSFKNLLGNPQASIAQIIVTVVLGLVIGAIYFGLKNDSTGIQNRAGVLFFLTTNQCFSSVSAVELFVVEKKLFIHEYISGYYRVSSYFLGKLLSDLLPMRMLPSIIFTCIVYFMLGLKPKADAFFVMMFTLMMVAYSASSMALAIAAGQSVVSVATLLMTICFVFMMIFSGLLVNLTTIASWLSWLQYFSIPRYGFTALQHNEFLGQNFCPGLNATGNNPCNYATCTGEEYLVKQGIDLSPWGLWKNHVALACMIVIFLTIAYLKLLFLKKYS

| SMILES | outcome [1] | outcome [2] | outcome [3] | outcome [4] | outcome [5] | outcome [6] | outcome [7] | outcome [8] | outcome (BCL2L11 (gene 10018)) | AC50 [1] | AC50 [2] | AC50 [3] | AC50 [5] | AC50 [8] | AC50 (BCL2L11 (gene 10018)) |
| --- | --- | --- | --- | --- | --- | --- | --- | --- | --- | --- | --- | --- | --- | --- | --- |
| c1ccc(OP(Oc2ccccc2)Oc2ccccc2)cc1 | inactive | inactive | inactive | inactive | inactive | inactive | inactive | inactive | inactive | – | – | – | – | – | – |
| CC(Cl)(Cl)C(=O)O | inactive | inactive | inactive | inactive | inactive | inactive | inactive | inactive | inactive | – | – | – | – | – | – |
| CCCCc1ccccc1 | inactive | inactive | inactive | inactive | inactive | inactive | inactive | inactive | inactive | – | – | – | – | – | – |
| Cc1cccc(N)c1 | inactive | inactive | inactive | inactive | inactive | inactive | inactive | inactive | inactive | – | – | – | – | – | – |
| CC(C)(C)OOC(C)(C)C | inactive | inactive | inactive | inactive | inactive | inactive | inactive | inactive | inactive | – | – | – | – | – | – |
| ClC1=C(Cl)C2(Cl)C3C(Cl)C(Cl)CC3C1(Cl)C2(Cl)Cl (configuration not stated) | – | – | – | inactive | – | inactive | inactive | – | inactive | 8.61 µM (active) | 21.4 µM (active) | 85.9 µM (active) | 9.92 µM (active) | 15.2 µM (active) | – |
| O=P1(N(CCCl)CCCl)NCCCO1 (configuration not stated) | inactive | inactive | inactive | inactive | inactive | inactive | inactive | inactive | inactive | – | – | – | – | – | – |
| Cc1ccc([N+](=O)[O-])cc1C | inactive | inactive | inactive | inactive | inactive | inactive | inactive | inactive | inactive | – | – | – | – | – | – |
| Nc1ccc2ccccc2c1 | inactive | inactive | inactive | inactive | inactive | inactive | inactive | inactive | inactive | – | – | – | – | – | – |
| c1ccc2c(c1)Nc1ccccc1S2 | inactive | inactive | inactive | inactive | inactive | inactive | inactive | inactive | inactive | – | – | – | – | – | – |
| Cc1ccc(N)cc1N | inactive | inactive | inactive | inactive | inactive | inactive | inactive | inactive | inactive | – | – | – | – | – | – |
| [N-]=[N+]=[N-] | inactive | – | – | inactive | inactive | inactive | inactive | – | – | – | 34.4 µM (active) | 73.4 µM (active) | – | 77.9 µM (active) | 80.6 µM (active) |
| CC(C)(C)c1ccc(O)cc1 | inactive | inactive | inactive | inactive | inactive | inactive | inactive | inactive | inactive | – | – | – | – | – | – |
| O=[N+]([O-])c1ccc(Cl)c(Cl)c1 | inactive | inactive | inactive | inactive | inactive | inactive | inactive | inactive | inactive | – | – | – | – | – | – |
| CCOP(=S)(OCC)SCSCC | inactive | inactive | inactive | inactive | inactive | inactive | inactive | inactive | inactive | – | – | – | – | – | – |
| CCOS(=O)(=O)OCC | inactive | inactive | inactive | inactive | inactive | inactive | inactive | inactive | inactive | – | – | – | – | – | – |
| O=C(O)C(Cl)Cl | inactive | inactive | inactive | inactive | inactive | inactive | inactive | inactive | inactive | – | – | – | – | – | – |
| Nc1cc2c3c(c1)C(c1ccccc1)=N[C@@H](NC(=O)c1cccnc1)C(=O)N3CC2 | inactive | inactive | inactive | inactive | inactive | inactive | inactive | inactive | inactive | – | – | – | – | – | – |
| CCOP(=S)(Oc1ccc([N+](=O)[O-])cc1)c1ccccc1 (configuration not stated) | – | – | inactive | inactive | – | inactive | inactive | – | inactive | 24 µM (active) | 12.7 µM (active) | – | 50 µM (active) | 29.4 µM (active) | – |
| CSC(C)(C)C=NO | inactive | inactive | inactive | inactive | inactive | inactive | inactive | inactive | inactive | – | – | – | – | – | – |
| O=P(Oc1ccccc1)(Oc1ccccc1)Oc1ccccc1 | – | – | – | inactive | – | inactive | inactive | – | inactive | 8.94 µM (active) | 8.36 µM (active) | 71.6 µM (active) | – | 50 µM (active) | – |
| CCNc1nc(Cl)nc(NC(C)(C)C)n1 | – | inactive | inactive | inactive | – | inactive | inactive | inactive | inactive | 4.01 µM (active) | – | – | 9.92 µM (active) | – | – |

From PubChem BioAssay (EPA / NIEHS)
